Experimental findings from PubChem BioAssay (Tox21) are described below.

Values without a mark were called inactive. Results filed as inconclusive are left out. The source made the active and inactive calls. Calls come from the whole dose curve; as a rule, active = well fitted curve in the direction sought with a large enough effect in the repeat runs; inconclusive = weak or mixed curves; inactive = no such curve, though single readings can be large; an effect the other way counts as inactive or inconclusive.

A short description of experiment [1]: Human pregnane X receptor (PXR) small molecule agonists, qHTS cell viability counter screen (AID 1346977). Note: nearly all actives have a fitted effect of over 50% in size. Note: potency is the fitted concentration of half-maximal effect. An outline of the steps:
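In each well, the PXR reporter HepG2 line was checked for viability: CellTiter-Fluor reagent added 23hr post-dosing, fluorescence read after 1hr incubation at 37C.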
In general terms: qHTS replaces the single test concentration by a dilution series.

Experiment [2] is described as follows: Caspase-3/7 induction in HepG2 cells by small molecules, qHTS assay (AID 1346978). Note: nearly all actives have a fitted effect of over 15% in size. The procedure, abridged:
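Caspase-3/7 induction was measured by Caspase-Glo 3/7 luminescence (30 min, room temperature) after a 17 hr compound exposure of wild-type HepG2 cells seeded at 2,000 per well and pre-incubated 5 hr.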

Experiment [3] in a line: Caspase-3/7 induction in CHO-K1 cells by small molecules, qHTS cell viability counter screen (AID 1346979). Note: nearly all actives have a fitted effect of over 35% in size. Note: potency is the fitted concentration of half-maximal effect. The procedure, abridged: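 Following a 5hr settling period, CHO-K1 cells at 1,500 per well received DMSO-dissolved compounds. Cell viability was quantified 16hr later by CellTiter-Fluor fluorescence, measured after 1hr with reagent at 37C.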
A short description of experiment [4]: Caspase-3/7 induction in CHO-K1 cells by small molecules, qHTS assay (AID 1346980). Note: nearly all actives have a fitted effect of over 15% in size. The procedure, abridged:
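Luminescent Caspase-Glo 3/7 read (30min, room temperature) quantified apoptosis induction. Cells were wild-type CHO-K1, treated with compound for 17hr at 37 C and 5% CO2.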

A short description of experiment [5]: Caspase-3/7 induction in HepG2 cells by small molecules, qHTS cell viability counter screen (AID 1346981). Note: nearly all actives have a fitted effect of over 30% in size. Note: potency is the fitted concentration of half-maximal effect. An outline of the steps:
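Fluorescence read-out of live-cell protease activity (CellTiter-Fluor) after 1 hr with reagent. This was measured in the same wells as the caspase-3/7 luminescence, on HepG2 cells exposed to DMSO-dissolved compounds for 16 hr at 37 C.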

Experiment [6] addresses Nuclear receptor subfamily 1 group I member 2 (Homo sapiens) (UniProt O75469). Kind of experiment: Human pregnane X receptor (PXR) small molecule agonists, qHTS assay (AID 1346982). Note: nearly all actives have a fitted effect of over 35% in size. An outline of the steps:
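HepG2 PXR-Luc reporter line, 5% charcoal-stripped FBS; 5 hr pre-incubation, compound (DMSO) 24 hr at 37 C/5% CO2; ONE-Glo 30 min RT; luminescence read-out.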

Experiment [7] addresses Nuclear receptor subfamily 1 group I member 2 (Rattus norvegicus) (UniProt Q9R1A7). Kind of experiment: Rat pregnane X receptor (rPXR) activation by small molecules, qHTS assay (AID 1346983). Note: nearly all actives have a fitted effect of over 20% in size. Conditions: rPXR luciferase reporter cells, One-Glo luminescence, 24 h; max activation: hits give high values. An outline of the steps: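 Luminescent readout (One-Glo luciferase, 30 min room temperature) followed 24 hr compound treatment at 37 C of rPXR cells plated 2,000 per well and preincubated 5hr; qHTS format with compounds delivered in DMSO.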

The target of experiment [8] is Nuclear receptor subfamily 1 group I member 2 (Homo sapiens) (UniProt O75469). The experiment can be described thus: CYP3A4 induction through human pregnane X receptor (PXR) by small molecules, qHTS assay (AID 1346984). Note: nearly all actives have a fitted effect of over 40% in size. The procedure, abridged:
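HepG2-derived DPX-2 line carrying PXR plus a CYP3A4-promoter luciferase reporter; cells plated 5 hr, compound-exposed 24 hr at 37C. CYP3A4 activity probed with 3uM (final) Luciferin-IPA for 3hr, then luciferase read after One-Glo.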

The target is the same in experiment [9]. The experiment can be described thus: Human pregnane X receptor (PXR) activation by small molecules, qHTS assay (AID 1346985). Note: nearly all actives have a fitted effect of over 40% in size. An outline of the steps:
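DPX-2 cells (HepG2 co-transfected with a PXR response element and a CYP3A4-promoter luciferase construct) were seeded at 2,000 per well, rested 5 hr at 37C, then exposed to DMSO-dissolved compounds for 24 hr. Activation was read as luciferase luminescence.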

In experiment [10] the target is Cytochrome P450 2D6 (Homo sapiens) (UniProt P10635). The experiment can be described thus: Cytochrome P450 Family 2 Subfamily D Member 6 (CYP2D6) small molecule antagonists: luciferase reporter qHTS assay (AID 1671196). Note: nearly all actives have a fitted effect of over 50% in size. Note: potency is the fitted concentration of half-maximal effect. The procedure, abridged:
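Luminogenic proluciferin substrate, CYP2D6 enzyme; 10 min RT preincubation with compound, NADPH regeneration system added, 1 h RT. Stop/detection reagent, 20 min RT, luminescence read (RLU). Signal proportional to CYP activity.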
Background: A reporter such as luciferase makes a cellular process visible.

Experiment [11] has as its target Cytochrome P450 2C19 (Homo sapiens) (UniProt P33261). The experiment can be described thus: Cytochrome P450 Family 2 Subfamily C Member 19 (CYP2C19) small molecule antagonists: luciferase reporter qHTS assay (AID 1671197). Note: series mostly up to about 120 µM; nearly all actives have a fitted effect of over 65% in size. The procedure, abridged: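 First, compounds are pinned into enzyme-substrate mix and held 10 min at room temperature. Second, NADPH regeneration solution is added and plates incubate 1 h at 37C. Third, detection reagent is added and luminescence read after 20 min.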

Experiment [12] deals with Cytochrome P450 2C9 (Homo sapiens) (UniProt P11712). Kind of experiment: Cytochrome P450 Family 2 Subfamily C Member 9 (CYP2C9) small molecule antagonists: luciferase reporter qHTS assay (AID 1671198). Note: series mostly up to about 120 µM; nearly all actives have a fitted effect of over 50% in size. An outline of the steps:
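Enzyme-substrate mix preincubated with compound 10 min at room temperature; reaction started with NADPH regeneration solution, 1 h 37C. Luminescent luciferin product read after 20 min detection reagent.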

Experiment [13] has as its target Cytochrome P450 1A2 (Homo sapiens) (UniProt P05177). Kind of experiment: Cytochrome P450 Family 1 Subfamily A Member 2 (CYP1A2) small molecule antagonists: luciferase reporter qHTS assay (AID 1671199). Note: nearly all actives have a fitted effect of over 50% in size. Note: potency is the fitted concentration of half-maximal effect. An outline of the steps:
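Luminescence readout (relative luminescence units) after luciferin detection reagent, 20 min RT. Preceded by 1 h room-temperature CYP1A2 reaction with NADPH regeneration solution following 10 min compound preincubation with enzyme and proluciferin substrate. Furafylline positive control.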

For experiment [14], the target named is Voltage-gated inwardly rectifying potassium channel KCNH2 (Homo sapiens) (UniProt Q12809). Kind of experiment: Human Ether-a-go-go-Related Gene (hERG) channel small molecule antagonists: fluorescence cell-based qHTS assay (AID 1671200). An outline of the steps:
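In this thallium-flux screen, overnight-cultured U2OS cells bearing the channel are dye-loaded in darkness for an hour, rested 10 min at room temperature, and then monitored kinetically at 480/540 nm for two minutes post-stimulus.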

In experiment [15] the target is Cytochrome P450 3A4 (Homo sapiens) (UniProt P08684). The experiment can be described thus: Cytochrome P450 Family 3 Subfamily A Member 4 (CYP3A4) small molecule antagonists: luciferase reporter qHTS assay (AID 1671201). The procedure, abridged:
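CYP3A4 activity was followed with a P450-Glo proluciferin substrate. Test compounds in DMSO were preincubated 10 min; NADPH regeneration then ran 1 h, and light output was read 20 min after detection reagent.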
% is set by controls: 0 for no effect and ±100 for the full control effect.

Cytochrome P450 1A2 (Homo sapiens), sequence (P05177 whole entry, looked up): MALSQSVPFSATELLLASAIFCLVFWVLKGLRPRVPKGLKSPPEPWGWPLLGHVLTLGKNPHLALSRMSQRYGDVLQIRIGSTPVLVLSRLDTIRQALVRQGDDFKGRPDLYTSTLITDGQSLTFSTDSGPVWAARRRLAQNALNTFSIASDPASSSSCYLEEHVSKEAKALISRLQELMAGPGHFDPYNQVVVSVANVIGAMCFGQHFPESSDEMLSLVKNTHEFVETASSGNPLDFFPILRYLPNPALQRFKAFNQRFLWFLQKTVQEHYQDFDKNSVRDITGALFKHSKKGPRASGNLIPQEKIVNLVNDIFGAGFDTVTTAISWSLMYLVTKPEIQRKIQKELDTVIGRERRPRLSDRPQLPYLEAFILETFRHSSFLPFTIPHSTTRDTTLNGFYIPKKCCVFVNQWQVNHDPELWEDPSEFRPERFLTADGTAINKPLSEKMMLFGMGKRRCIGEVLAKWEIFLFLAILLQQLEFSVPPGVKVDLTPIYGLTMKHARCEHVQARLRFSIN
Cytochrome P450 2C19 (Homo sapiens), sequence (P33261 whole entry, looked up): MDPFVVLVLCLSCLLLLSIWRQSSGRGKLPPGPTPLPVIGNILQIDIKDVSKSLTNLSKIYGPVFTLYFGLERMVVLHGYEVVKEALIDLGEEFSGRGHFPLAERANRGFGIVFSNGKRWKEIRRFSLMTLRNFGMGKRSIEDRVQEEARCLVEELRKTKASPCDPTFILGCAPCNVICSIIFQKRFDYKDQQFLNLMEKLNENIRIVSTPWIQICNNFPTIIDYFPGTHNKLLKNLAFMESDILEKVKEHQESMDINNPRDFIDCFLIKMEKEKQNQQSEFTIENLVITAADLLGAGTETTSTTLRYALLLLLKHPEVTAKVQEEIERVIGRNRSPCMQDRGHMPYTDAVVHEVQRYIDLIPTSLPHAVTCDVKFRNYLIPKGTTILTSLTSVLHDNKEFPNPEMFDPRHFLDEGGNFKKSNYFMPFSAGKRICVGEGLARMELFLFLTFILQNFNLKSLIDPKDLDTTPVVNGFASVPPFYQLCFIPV
Nuclear receptor subfamily 1 group I member 2 (Rattus norvegicus), sequence (Q9R1A7 whole entry, looked up): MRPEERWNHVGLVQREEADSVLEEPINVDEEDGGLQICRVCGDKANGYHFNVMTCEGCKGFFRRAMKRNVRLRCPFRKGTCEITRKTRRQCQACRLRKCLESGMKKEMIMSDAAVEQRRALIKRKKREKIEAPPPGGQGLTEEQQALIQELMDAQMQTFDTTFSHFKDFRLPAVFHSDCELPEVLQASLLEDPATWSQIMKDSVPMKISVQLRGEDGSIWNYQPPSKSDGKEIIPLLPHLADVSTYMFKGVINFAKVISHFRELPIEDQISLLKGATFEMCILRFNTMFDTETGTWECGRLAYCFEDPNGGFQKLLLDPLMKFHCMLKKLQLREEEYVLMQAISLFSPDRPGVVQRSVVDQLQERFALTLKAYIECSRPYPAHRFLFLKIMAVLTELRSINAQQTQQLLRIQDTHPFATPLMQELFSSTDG
Cytochrome P450 2D6 (Homo sapiens), sequence (P10635 whole entry, looked up): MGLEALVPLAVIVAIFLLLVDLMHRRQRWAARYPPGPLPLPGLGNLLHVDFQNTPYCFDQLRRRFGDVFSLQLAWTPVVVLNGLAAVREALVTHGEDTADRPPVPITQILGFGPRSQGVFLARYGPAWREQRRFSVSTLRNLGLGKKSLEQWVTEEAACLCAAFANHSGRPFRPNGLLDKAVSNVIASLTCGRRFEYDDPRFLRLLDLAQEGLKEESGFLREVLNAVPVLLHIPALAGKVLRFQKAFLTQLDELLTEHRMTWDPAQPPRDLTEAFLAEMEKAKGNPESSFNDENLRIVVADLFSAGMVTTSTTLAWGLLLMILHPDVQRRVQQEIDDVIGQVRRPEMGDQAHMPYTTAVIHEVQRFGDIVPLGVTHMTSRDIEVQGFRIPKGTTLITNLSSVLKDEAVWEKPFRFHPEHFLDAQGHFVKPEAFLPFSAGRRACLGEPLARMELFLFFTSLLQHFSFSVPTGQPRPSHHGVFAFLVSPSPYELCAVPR
Nuclear receptor subfamily 1 group I member 2 (Homo sapiens), sequence (O75469 whole entry, looked up): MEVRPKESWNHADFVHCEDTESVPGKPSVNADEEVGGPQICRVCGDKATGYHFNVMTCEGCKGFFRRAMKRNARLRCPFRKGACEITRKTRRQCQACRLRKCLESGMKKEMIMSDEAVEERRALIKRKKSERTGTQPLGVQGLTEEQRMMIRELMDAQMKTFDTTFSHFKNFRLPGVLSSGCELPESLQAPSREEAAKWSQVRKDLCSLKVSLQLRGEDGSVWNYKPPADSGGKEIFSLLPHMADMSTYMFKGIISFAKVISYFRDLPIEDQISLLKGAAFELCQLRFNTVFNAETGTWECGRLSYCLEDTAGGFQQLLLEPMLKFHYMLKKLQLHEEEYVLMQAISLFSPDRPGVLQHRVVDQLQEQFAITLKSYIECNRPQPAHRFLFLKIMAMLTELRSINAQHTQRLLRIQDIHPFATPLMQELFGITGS
Cytochrome P450 3A4 (Homo sapiens), sequence (P08684 whole entry, looked up): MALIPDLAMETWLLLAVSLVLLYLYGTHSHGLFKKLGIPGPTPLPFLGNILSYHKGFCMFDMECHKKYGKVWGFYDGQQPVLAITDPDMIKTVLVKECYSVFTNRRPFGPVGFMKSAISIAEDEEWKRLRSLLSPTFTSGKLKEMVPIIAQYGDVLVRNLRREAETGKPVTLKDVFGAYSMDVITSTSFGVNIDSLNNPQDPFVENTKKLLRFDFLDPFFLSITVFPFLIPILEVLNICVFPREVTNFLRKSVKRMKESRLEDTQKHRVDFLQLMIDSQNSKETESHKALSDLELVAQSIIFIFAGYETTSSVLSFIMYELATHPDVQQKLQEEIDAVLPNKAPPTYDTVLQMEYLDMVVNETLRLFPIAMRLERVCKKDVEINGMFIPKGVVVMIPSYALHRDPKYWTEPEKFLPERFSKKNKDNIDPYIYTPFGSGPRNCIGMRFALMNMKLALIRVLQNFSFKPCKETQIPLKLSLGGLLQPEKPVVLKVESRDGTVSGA
Voltage-gated inwardly rectifying potassium channel KCNH2 (Homo sapiens), sequence (Q12809 whole entry, looked up): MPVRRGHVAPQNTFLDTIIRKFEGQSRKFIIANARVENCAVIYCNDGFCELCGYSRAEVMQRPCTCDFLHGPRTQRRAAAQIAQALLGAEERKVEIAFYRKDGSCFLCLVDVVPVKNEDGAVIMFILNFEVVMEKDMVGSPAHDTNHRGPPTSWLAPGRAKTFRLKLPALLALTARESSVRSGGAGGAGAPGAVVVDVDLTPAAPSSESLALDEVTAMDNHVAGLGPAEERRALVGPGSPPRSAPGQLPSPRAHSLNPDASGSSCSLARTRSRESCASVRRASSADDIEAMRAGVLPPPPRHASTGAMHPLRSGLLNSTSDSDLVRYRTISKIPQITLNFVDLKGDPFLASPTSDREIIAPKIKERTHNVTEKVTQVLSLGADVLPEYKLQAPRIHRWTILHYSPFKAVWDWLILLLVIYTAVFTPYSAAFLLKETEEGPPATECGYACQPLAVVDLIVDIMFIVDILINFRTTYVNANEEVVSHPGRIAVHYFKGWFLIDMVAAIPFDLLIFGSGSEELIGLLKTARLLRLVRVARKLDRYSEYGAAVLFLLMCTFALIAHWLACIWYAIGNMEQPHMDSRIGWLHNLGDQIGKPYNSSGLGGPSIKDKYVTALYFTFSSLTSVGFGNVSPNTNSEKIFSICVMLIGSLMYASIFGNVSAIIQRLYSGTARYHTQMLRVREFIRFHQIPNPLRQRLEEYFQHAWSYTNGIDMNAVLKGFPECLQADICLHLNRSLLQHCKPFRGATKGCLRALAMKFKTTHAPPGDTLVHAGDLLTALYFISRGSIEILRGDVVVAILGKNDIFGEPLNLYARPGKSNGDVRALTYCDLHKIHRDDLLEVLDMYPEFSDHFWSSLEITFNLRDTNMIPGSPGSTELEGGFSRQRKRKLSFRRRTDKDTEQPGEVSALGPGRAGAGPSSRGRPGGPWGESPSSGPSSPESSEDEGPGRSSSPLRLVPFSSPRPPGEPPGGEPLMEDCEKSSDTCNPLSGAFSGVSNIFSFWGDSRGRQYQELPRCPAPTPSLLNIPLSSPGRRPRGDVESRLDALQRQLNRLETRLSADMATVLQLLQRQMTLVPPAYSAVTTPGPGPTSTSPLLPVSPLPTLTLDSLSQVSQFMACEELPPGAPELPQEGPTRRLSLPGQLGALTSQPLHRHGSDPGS
Cytochrome P450 2C9 (Homo sapiens), sequence (P11712 whole entry, looked up): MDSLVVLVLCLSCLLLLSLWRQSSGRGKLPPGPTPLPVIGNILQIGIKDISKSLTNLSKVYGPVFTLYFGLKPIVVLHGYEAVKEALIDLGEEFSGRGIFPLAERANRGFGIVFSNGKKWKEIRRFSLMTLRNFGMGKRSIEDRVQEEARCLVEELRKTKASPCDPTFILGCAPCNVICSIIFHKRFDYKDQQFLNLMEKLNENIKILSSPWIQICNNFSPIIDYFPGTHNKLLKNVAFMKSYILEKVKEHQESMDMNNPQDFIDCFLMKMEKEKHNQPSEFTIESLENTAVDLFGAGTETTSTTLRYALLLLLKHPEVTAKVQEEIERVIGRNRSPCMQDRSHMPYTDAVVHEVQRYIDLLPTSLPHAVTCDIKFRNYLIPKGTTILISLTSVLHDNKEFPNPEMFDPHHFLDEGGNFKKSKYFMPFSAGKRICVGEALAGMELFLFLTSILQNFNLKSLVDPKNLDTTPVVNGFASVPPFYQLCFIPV

As to `O=C(O)CCC(=O)C(=O)O`, the Potency result in experiment [1], in experiment [2], in [3], in experiment [4], in experiment [5] and in experiment [6] was “inactive” throughout. Besides, the Potency entry in [8], in experiment [9], in [11], in [12], in experiment [13] and in [14] was “inactive” each time. For the same compound, the Potency entry in experiment [15] is “inactive”. For the same compound, in experiment [7], the max activation is -0.816%. In addition, in experiment [10], the Potency is 71 µM (active).

`O=C(O)c1ccc(OCCCOc2ccc(C(=O)O)cc2)cc1`: the Potency result in [1], in experiment [2], in experiment [3], in experiment [4], in experiment [5] and in [6] was “inactive” throughout. For the same compound, the Potency result in [8], in experiment [9], in experiment [11], in [12], in [13] and in experiment [14] was “inactive” throughout. In [15], the Potency result was “inactive”. The max activation in [7] was -2.11%. Further, the Potency in [10] was 8.71 µM (active).

Regarding `CCC(OCCCOC)OC(C)=O` (stereo not given), the Potency entry in experiment [1], in experiment [2], in experiment [3], in [4], in [5] and in experiment [6] was “inactive” in each case. Besides, the Potency entry in experiment [10], in experiment [11], in experiment [12] and in [15] was “inactive” throughout. In experiment [13], the Potency is 36.4 µM (active).

For the compound `C1COC1`, the Potency result in [1], in experiment [2], in [3], in experiment [4], in experiment [5] and in [6] was “inactive” throughout. In addition, the Potency result in experiment [10], in experiment [11], in [12], in experiment [13], in experiment [14] and in experiment [15] was “inactive” in each case.

Consider `CCC1(CO)COCOC1`, for which the Potency entry in experiment [1], in experiment [2], in [3], in experiment [4], in [5] and in experiment [6] was “inactive” each time. In addition, the Potency result in experiment [10], in experiment [12], in [14] and in experiment [15] was “inactive” throughout.

For `C1C[C@@H]2[C@H]3CC[C@H](C3)[C@@H]2C1`, the Potency result in experiment [1], in experiment [2], in experiment [3], in experiment [4], in experiment [5] and in experiment [6] was “inactive” throughout. Also, the Potency entry in experiment [12] and in experiment [14] was “inactive” each time.

As for `Nc1nnc(-c2ccc([N+](=O)[O-])o2)o1`, the Potency in experiment [1] was 27.3 µM (active); in experiment [3] it was 54.5 µM (active); in experiment [5] it was 68.6 µM (active); in [10], 39.9 µM (active); in experiment [13], 39.9 µM (active). For the same compound, the Potency result in [2], in [4], in [6], in experiment [14] and in [15] was “inactive” throughout.

As for `CO/N=C(/C(=O)N[C@@H]1C(=O)N2C(C(=O)O)=C(COC(N)=O)CS[C@H]12)c1ccco1`, the Potency result in experiment [1], in experiment [2], in experiment [3], in experiment [4], in experiment [5] and in experiment [10] was “inactive” throughout. Besides, the Potency result in experiment [13] and in [14] was “inactive” each time. Besides, the max activation in [7] was -0.884%.

On to `O=C(O)CCCCCCCCCCCBr`, for which the Potency result in experiment [1], in [2], in [3], in [4], in experiment [5] and in experiment [6] was “inactive” in each case. Moreover, the Potency result in experiment [12], in experiment [13], in [14] and in [15] was “inactive” in each case.
